Only some compounds are listed: those with a hit (about 2.4% of all), similar ones and a draw of the others.
CHRM1 agonist – agonists of human M1 muscarinic receptor; P11229; CHO-K1 hM1, Fluo-8 calcium fluorescence, agonist mode; 0% DMSO, 100% acetylcholine EC100; activation, % at 3 µM; 0.33% of 360,000 active; AID 588814;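 active = activation above the run's mean compound activation plus 3 SD, cut at about 16% in these data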;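 note: peak over basal fluorescence ratio within a 140 s kinetic read after compound addition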
Target sequence (P11229 whole entry, looked up): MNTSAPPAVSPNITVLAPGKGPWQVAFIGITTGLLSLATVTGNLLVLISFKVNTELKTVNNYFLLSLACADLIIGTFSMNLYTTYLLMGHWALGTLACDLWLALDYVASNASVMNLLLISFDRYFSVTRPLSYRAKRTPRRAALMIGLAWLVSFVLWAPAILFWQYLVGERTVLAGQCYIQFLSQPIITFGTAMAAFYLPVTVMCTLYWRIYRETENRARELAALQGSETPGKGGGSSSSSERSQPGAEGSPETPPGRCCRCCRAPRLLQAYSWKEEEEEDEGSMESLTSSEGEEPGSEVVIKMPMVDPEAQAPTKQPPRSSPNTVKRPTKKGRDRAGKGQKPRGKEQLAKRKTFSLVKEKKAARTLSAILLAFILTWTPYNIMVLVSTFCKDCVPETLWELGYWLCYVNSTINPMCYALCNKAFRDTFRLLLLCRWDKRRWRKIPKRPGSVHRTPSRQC
M1 ag parental – M1 agonist counterscreen hit in parental CHO-K1 cells; AID 602248; Fluo-8 calcium fluorescence; scaled to maximal ATP response, vehicle zero; 0.48% of 360,000 active; activation, % at 3 µM; in the data active = activation above about 15%;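 note: untransfected CHO-K1 host cells lacking M1 receptor as counterscreen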
M1 PAM parental – counter-screen for M1 PAMs: effect in parental CHO-K1 cells; ATP EC20, Fluo-8 calcium fluorescence; 0% at ATP EC20, 100% at ATP max; activation, % at 3 µM; 0.02% of 360,000 active;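 active = activation above the run cutoff, the mean activation of all test compounds plus 3 SD, cut at about 40% in these data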;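 note: peak over basal fluorescence ratio in a 140 s read after ATP addition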
CHO-K1 Ca antag – counter-screen for M1 antagonists: effect in parental CHO-K1 cells; inhibition, % at 3 µM; AID 602250; 0.6% of 360,000 active; ATP-induced calcium, Fluo-8 fluorescence;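 active = inhibition above a per-plate cutoff, the plate's mean sample inhibition plus 3 SD, cut at about 24% in these data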
M1 antag – blocks human M1 muscarinic receptor; P11229; CHO-K1 hM1, Fluo-8 calcium fluorescence, ACh EC80 antagonist; inhibition, % at 3 µM; 1.3% of 360,000 active;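 active = percent inhibition above its own plate's cutoff, namely the mean of that plate's compound wells plus 3 SD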;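 note: peak over basal fluorescence ratio during 140 s after agonist addition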
M1 PAM – human CHRM1 positive allosteric modulation | CHO-K1 hM1, Fluo-8 calcium fluorescence, ACh EC20; 0% = ACh EC20, 100% = maximal ACh | activation, % at 3 µM | AID 588819 | 0.088% of 360,000 active; in the data active = activation above about 19%, passing the limit was not always enough
Each line names hits and unclear results; the compound was inactive in the other large screens.

Cc1ccc(C(=O)N(Cc2ccccc2)C(C)(C)C)cc1C	M1 antag 51.4
Cc1ccc(-c2nc(SCC(N)=O)c(C#N)c3c2CCCC3)cc1	CHO-K1 Ca antag 30
COc1ccc(C(CNc2ncnc3sccc23)N(C)C)cc1OC (stereo not drawn)	none
CCN(CC)S(=O)(=O)c1ccc2[nH]c(=O)cc(C(=O)NCC3CCCO3)c2c1 (stereo not drawn)	none
CN(C)CCOC(=O)C1(c2ccccc2)CCCC1	M1 antag 100
O=C(NCCN1CCCCC1)c1ccco1	none
COc1ccc(C[C@@H]2CN3C(=NC[C@@H]3Cc3ccc(O)cc3)N2C[C@H](C)NC(=O)CCC2CCCCC2)cc1	M1 antag 48.3
CCCCN1C(=O)C(CC(=O)NC2CCCC2)CC(C(=O)N2CCOCC2)=C1C (stereo not drawn)	none
O=C1OCCOC2CCCc3oc(C4=CCCCC4)c1c32 (stereo not drawn)	none (no result: CHRM1 agonist, M1 antag, M1 PAM)
COc1ccc(C(=O)c2ccc([N+](=O)[O-])cc2)cc1S(=O)(=O)N1CCC(C(=O)O)CC1	none
Cc1ccc(S(=O)(=O)Nc2ccc(C(=O)N3CCCC3)cc2)cc1	none
Cc1cccc(NC(=O)c2nc[nH]c2C(=O)NCCCCCNC(=O)OC(C)(C)C)c1	none
Cc1sc2nc(CN3CCOCC3)nc(N3CCOCC3)c2c1C	none
COc1ccc2[nH]cc(CCNC(=O)COc3cc(C)cc4oc(=O)cc(C)c34)c2c1	M1 antag 31
CC1=C(C(=O)N2CCCCCC2)CC(CC(=O)NCC2CCCCC2)C(=O)N1CCCN1CCCC1=O (stereo not drawn)	none (no result: CHRM1 agonist, M1 antag, M1 PAM)
CCC(=O)Nc1cccc(NC(=S)NC(=O)Cc2ccccc2)c1	none
Cc1ccnc2nc(C(=O)OCCOc3cccc(Br)c3)nn12	CHO-K1 Ca antag 25.5, M1 PAM 22.9
COC(CNC(=O)c1ccc2c(c1)nc(C)n2-c1cccc(C)c1)OC	none
N#Cc1cc2nc(O)c(O)nc2cc1[N+](=O)[O-]	none
O=C(OCCN1CCCCC1)C1(c2ccccc2)CCCC1	M1 antag 100
COC(=O)c1sc(NC(=O)c2cc(-c3ccccc3)nc3ccccc23)c(C#N)c1C	none
COC(=O)c1ccc(CNC(=O)C2CCC(=O)N(CCCc3ccccc3)C2)cc1 (stereo not drawn)	none
Cc1ccc(Cl)c2c1=NC(=O)C=2c1[nH]c(=S)[nH]c1O	M1 ag parental 17
OCCNC(=S)NCCc1ccccc1	none
COc1ccccc1CCN1CCCC(CN(C)C(=O)c2ccco2)C1 (stereo not drawn)	none
O=C(NC(NC(=S)Nc1ccccc1)C(Cl)(Cl)Cl)c1cccc(Cl)c1 (stereo not drawn)	CHO-K1 Ca antag 32, M1 antag 30
CCN(CC)C(=O)C1=C(C)N(CCCN2CCCC2=O)C(=O)C(CC(=O)NCCCN(C)C)C1 (stereo not drawn)	none
O=C(CC[C@H]1O[C@@H](n2cnc3c(NC(=O)c4ccccc4)ncnc32)[C@H](O)[C@@H]1O)NCc1ccco1	none
CC[C@H]1c2[nH]c3ccccc3c2C[C@H]2C(=O)N(c3ccc(F)cc3)C(=O)N21	CHO-K1 Ca antag 24.0
Cc1ccc(-c2[nH]ncc2/C=N/n2c(COc3ccccc3)nc3ccccc3c2=O)cc1	M1 antag 29
COc1cc2ccccc2cc1C(=O)Nc1ccc(Cc2ccncc2)cc1	M1 antag 29.9
CC1CCN(CC(=O)Nc2ccccc2-c2ccccc2)CC1	M1 antag 33
CCOC(=O)c1cc2n(n1)C(C(F)(F)C(F)(F)F)CC(C)N2 (stereo not drawn)	CHRM1 agonist 17.5
O=C1[C@@H]2[C@@H](CN3CN(c4ccccc4)N=C(c4ccccc4)[C@@]23c2ccccc2)C(=O)N1c1ccccc1	M1 PAM parental 42
Cn1nccc1C(=O)c1ccc(Cl)cc1	CHO-K1 Ca antag 24
Cc1cc(C(C)(C)C)ccc1OCCOCCN1CCCC1	M1 antag 33
Cn1cc(CNC(=O)c2cc(-c3ccccc3)nc3ccc(Br)cc23)cn1	none
Cc1cccc(NC(=O)c2cc(-c3ccc(C)s3)nc3ccccc23)n1	M1 antag 23
COc1ccc(N(CC(=O)N2CCC(C(N)=O)CC2)S(=O)(=O)c2ccccc2)cc1	none
Cc1ccc(NC(=S)Nc2ccc(Cl)c(Cl)c2)c(OC(F)F)c1	CHO-K1 Ca antag 26
Nc1ccc2nc3c(=O)n(CCc4ccccc4)c(=O)[nH]c3nc2c1	CHRM1 agonist 53.5, M1 ag parental 52.7
Cc1ccc2cc(CN(Cc3cccs3)Cc3nnnn3CC3CCCO3)c(=O)[nH]c2c1 (stereo not drawn)	none
Cc1cccc2cc(-c3ccccc3)c(-c3ccccc3)c[n+]12	M1 antag 52
CS(=O)(=O)NCCOc1ccc(S(=O)(=O)NCCOc2ccccc2)cc1	CHO-K1 Ca antag 31.6
CCOC(=O)C1CCCN(Cc2ccc(OCC)cc2)C1 (stereo not drawn)	CHRM1 agonist 31
CC(=O)N1CCN(CC(C)(C)NS(=O)(=O)c2ccccc2)CC1	none
O=C(c1[nH]c(C(F)(F)F)nc1-c1ccccc1)N1CCN(c2ccccc2)CC1	none
CCOC(=O)C(=O)Nc1ccc(OCc2ccccc2)cc1	none
CC1(C)N=C(N)N=C(N)N1CCCCc1ccccc1	M1 antag 52
COc1ccccc1C(CNC(=O)c1cccc(S(=O)(=O)N2CCCc3ccccc32)c1)N(C)C (stereo not drawn)	M1 antag 100.6
FC(F)(F)Sc1ccc(NC(=S)NCc2ccccc2)cc1	CHO-K1 Ca antag 31, M1 antag 40
O=C(CCc1ccccc1)NC1CCS(=O)(=O)C1 (stereo not drawn)	none
CO/N=C/c1ccc(Sc2ccccc2)c([N+](=O)[O-])c1	CHO-K1 Ca antag 25
O=c1c(/C=C(\O)c2ccccc2)nc2ccccc2n1-c1ccccc1	CHRM1 agonist 22
CCOC(=O)c1sc(=S)n(-c2ccccc2)c1SC	M1 antag 51.3
CN(C)CC/C=C1/c2cc(F)ccc2CSc2ccc(F)cc21	M1 antag 99.8
COc1ccccc1NS(=O)(=O)c1ccc(C(=O)NCC(c2cccs2)N2CCOCC2)cc1 (stereo not drawn)	none
CN1CCC(OC(=O)c2ccco2)CC1	none
CCOC(=O)C1(C)NC(c2ccccc2F)C2C(=O)N(CC)C(=O)C21 (stereo not drawn)	none
NCCCC(=O)N1c2ccccc2Sc2ccccc21	M1 antag 93.7
Cc1c(CCOC(=O)CC23CC4CC(CC(C4)C2)C3)sc[n+]1CC(=O)c1ccccc1	none
CN1CCC(=O)N([C@H](CSc2ccc(Br)cc2)c2ccccc2)CC1	M1 antag 54.8
O=C(CSc1nc2c(c(=O)[nH]1)CCC2)Nc1ccccc1Cl	none
CSc1cccc(NS(=O)(=O)c2cc(Br)cnc2N)c1	M1 antag 62.5
CC(=O)Cc1c(C(=O)O)c(C)nn1-c1ccccc1	CHO-K1 Ca antag 26

High-throughput results from PubChem BioAssay.
